Data published in the supplement of paper PMC3334620.
Over roughly 33,000 sequences, “E-score (-0.5 to 0.5)” has its median near -0.054; the highest 2% begin near 0.35. Many of the other results were omitted from the sample, so the highest values are more common in it than they were.

Molecular target: T1, Stb5 (UniProt P38699)
T1 sequence: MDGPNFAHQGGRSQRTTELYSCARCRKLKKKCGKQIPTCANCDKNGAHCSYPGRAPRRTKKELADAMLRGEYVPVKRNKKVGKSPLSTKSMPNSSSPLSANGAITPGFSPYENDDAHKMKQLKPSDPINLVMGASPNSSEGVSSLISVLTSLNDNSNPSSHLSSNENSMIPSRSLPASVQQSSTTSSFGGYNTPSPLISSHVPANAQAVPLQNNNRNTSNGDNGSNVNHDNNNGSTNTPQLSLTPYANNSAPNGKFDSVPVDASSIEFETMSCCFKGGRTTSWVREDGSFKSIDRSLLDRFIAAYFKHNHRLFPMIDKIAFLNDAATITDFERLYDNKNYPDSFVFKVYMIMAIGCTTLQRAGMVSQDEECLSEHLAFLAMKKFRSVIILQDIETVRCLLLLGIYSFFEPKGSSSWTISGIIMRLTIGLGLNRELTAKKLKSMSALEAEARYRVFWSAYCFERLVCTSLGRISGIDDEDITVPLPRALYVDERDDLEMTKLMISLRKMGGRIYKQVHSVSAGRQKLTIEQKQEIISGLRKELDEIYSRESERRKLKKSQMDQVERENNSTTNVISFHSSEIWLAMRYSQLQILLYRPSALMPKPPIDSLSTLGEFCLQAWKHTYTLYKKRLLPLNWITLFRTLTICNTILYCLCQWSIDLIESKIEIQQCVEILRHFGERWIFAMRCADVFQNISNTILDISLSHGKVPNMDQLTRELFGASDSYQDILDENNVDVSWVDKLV
Test: PBM E-score (8-mer binding enrichment) (E-score (-0.5 to 0.5)); higher = stronger / more preferred TF binding
Conditions: protein concentration: 200 nM; construct: GST-full length
Procedure, shortened: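 E-scores (a modified Wilcoxon-Mann-Whitney statistic) were assigned by the Universal PBM Analysis Suite to every ungapped eight-base word pooled with its reverse complement. The input came from universal all-10-mer Agilent arrays made double-stranded by primer extension and probed with GST-tagged yeast transcription factors at about 100-200 nM. Fluorescent anti-GST detected bound protein, and masliner normalised the scans.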

Point of comparison: ACGCTTTC, “PBM E-score” value -0.205. Against it:
- CCGACAGC — higher, 0.341
- ATGCTCCC — higher, -0.0728
- ACGGTACT — higher, 0.389
- ACGGTCAT — higher, 0.368
- ACGGTACG — higher, 0.214
- ACGGTACC — higher, 0.283
- ACGGTCAG — higher, -0.0787
- CCGGTGCC — higher, 0.328
- GCGGTGCA — higher, 0.259
- GCGGTGCC — higher, 0.387
- ACGGTCAA — higher, 0.126
- TCGCTAGA — lower, -0.243
- AGCACCTG — higher, -0.14
- CCCTCTCA — lower, -0.284
- AAACGAGC — lower, -0.209
- GTACTCCA — lower, -0.229
- AGCGGACT — higher, 0.39
- AGCGGACA — higher, 0.393
- CGCGGACA — higher, 0.315
- AGCGGATA — higher, 0.286
- AGCGGAAT — higher, 0.228
- AGCGGACG — higher, 0.284
- CCCCCCCA — lower, -0.263
- ACTCATAT — higher, -0.0119
- CACCCCGA — higher, 0.325
- GCCCCCGC — higher, 0.256
- TACCCCCA — higher, -0.114
- GACCCCGA — higher, 0.377
- CACCCCGC — higher, 0.394
- TACCCCGA — higher, 0.407
- GACCCCCC — lower, -0.259
- GACCCCCA — higher, -0.201
- TACCCCAA — higher, -0.157
- CACCCCCC — higher, -0.14
- CACCCCGG — higher, 0.277
- GACCCCGC — higher, 0.391
- GGTGCTCA — higher, 0.0877
- CGAAAGAG — higher, -0.0144
- ACGCAGAG — lower, -0.218
- CCTCCATC — higher, -0.18
- AGCGGGAC — higher, 0.303
- AGCGAGAC — higher, -0.0631
- CTAGCACC — higher, 0.336
- GCGTCATA — higher, -0.0207
- GCAATGCA — higher, -0.0992
- CCAGCCAG — lower, -0.223
- ACAGTGAA — higher, -0.147
- CCTTAATC — higher, 0.109
- GTTATCTA — higher, -0.00767
- ATCAACGA — higher, 0.0713
- ACGGGTAG — higher, -0.0642
- AGAGTCCC — higher, 0.0723
- CAAGTCCG — higher, 0.356
- CAAGTCCA — higher, -0.171
- CAGGTCCG — higher, 0.237
- AAGGTCCG — higher, 0.442
- AGAGTCCT — lower, -0.216
- AAGGTCCA — higher, -0.171
- AACGTCCG — higher, 0.375
- AGAGTCCG — higher, 0.378
- AACGTCCC — higher, -0.0635
- AACGTCCA — higher, -0.0958
- CAAGTCCC — higher, 0.00375
- GAACTGCC — higher, -0.118
- CGGATCCG — higher, 0.124
- ATGGTCTA — lower, -0.23
- AAGAACCG — higher, 0.262
- AAAGATCG — higher, -0.0774
- AGGCATCC — lower, -0.261
- ACATTAGC — higher, -0.083
- AGGCCGTG — higher, 0.212
- CTCTTGTC — higher, -0.198
- ACGCCATG — lower, -0.293
- TAGCCGGA — higher, 0.279
- CCTGAAGG — higher, -0.14
- AAAGTCCT — higher, 0.108
- AAAGTCCG — higher, 0.466
- AAAGTCCA — higher, -0.136
- ACGATTAC — higher, -0.161
- CTCTGCCA — lower, -0.235
- TCGGCCCA — higher, 0.105
- ACGGAGAT — higher, 0.403
- ACGGAGCT — higher, 0.373
- ACGGATAT — higher, 0.367
- ACGGATAA — higher, 0.215
- ACGGATAG — higher, -0.0573
- ACGGAGAA — higher, 0.188
- ACGGAGCG — higher, 0.299
- ACGGAGCC — higher, 0.263
- ACGGAGAC — higher, 0.272
- AACTGTGA — higher, -0.19
- ATTGGAAA — higher, -0.0189
- ATCCTTTC — higher, -0.195
